Most compounds without a hit are left out; they make up all but 2.9% or so of the library.
pPAFAH inh – pPAFAH (human) enzyme inhibition; Q13093; AID 463082; inhibition, % at 3.39 µM; recombinant pPAFAH, FP-rhodamine probe fluorescence polarization; 1.5% of 330,000 active;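 active means inhibition above the mean inhibition across the screen plus 3 SD, cut at about 25% in these data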;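 further: inhibitors block binding of the rhodamine activity-based probe so polarization drops; 0% = enzyme with DMSO and 100% = wells lacking pPAFAH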
PAFAH1B2 inh – blocks human PAF acetylhydrolase 1b catalytic subunit 2; recombinant PAFAH1B2, FP-rhodamine activity probe, fluorescence polarization; inhibition, % at 3.39 µM; 1.2% of 340,000 active; AID 492953;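 active means inhibition above the mean of all tested compounds plus 3 SD, cut at about 24% in these data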;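 further: 0% = enzyme with DMSO and 100% = wells lacking PAFAH1B2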
Target sequence (P68402 whole entry, looked up): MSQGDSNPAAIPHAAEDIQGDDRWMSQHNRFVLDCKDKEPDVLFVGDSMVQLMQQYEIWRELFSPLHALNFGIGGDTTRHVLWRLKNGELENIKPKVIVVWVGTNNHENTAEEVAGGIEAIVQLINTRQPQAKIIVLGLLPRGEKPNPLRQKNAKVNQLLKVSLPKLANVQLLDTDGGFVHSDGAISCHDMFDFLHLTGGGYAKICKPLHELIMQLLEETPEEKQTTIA
PAFAH2 FP inh – PAFAH2 (human) inhibition; Q99487; inhibition, % at 3.39 µM; recombinant PAFAH2, FP-rhodamine activity probe, fluorescence polarization; AID 492956; 0.99% of 340,000 active;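 active means inhibition above the mean over all tested compounds plus 3 SD, cut at about 30% in these data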;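 further: inhibitors block probe labeling of enzyme so polarization drops; 0% = enzyme with DMSO and 100% = wells lacking PAFAH2 protein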
PAFAH1B3 FP inh – inhibitors of human PAFAH1B3; Q15102; 0.28% of 340,000 active; recombinant PAFAH1B3, FP-rhodamine probe, fluorescence polarization; inhibition, % at 3.39 µM; AID 492972;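 active means inhibition above the screen-wide average of all tested compounds plus 3 SD, cut at about 25% in these data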;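 further: 0% = enzyme with DMSO only and 100% = wells lacking PAFAH1B3 protein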
PME-1 primary – PME-1 (human) inhibition; 0.53% of 320,000 active; Q9Y570; recombinant PME-1, FP-Rh probe fluorescence polarization; AID 2130; inhibition, % at 5.9 µM;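 active means inhibition above the campaign mean of all compounds plus 3 SD, cut at about 26% in these data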;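 further: competitive labeling of PME-1 active site by serine hydrolase directed probe; 0% = PME-1 with DMSO and 100% = wells lacking PME-1 enzyme; inhibitors block probe labeling so polarization falls and inhibition rises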
Target sequence (Q9Y570 whole entry, looked up): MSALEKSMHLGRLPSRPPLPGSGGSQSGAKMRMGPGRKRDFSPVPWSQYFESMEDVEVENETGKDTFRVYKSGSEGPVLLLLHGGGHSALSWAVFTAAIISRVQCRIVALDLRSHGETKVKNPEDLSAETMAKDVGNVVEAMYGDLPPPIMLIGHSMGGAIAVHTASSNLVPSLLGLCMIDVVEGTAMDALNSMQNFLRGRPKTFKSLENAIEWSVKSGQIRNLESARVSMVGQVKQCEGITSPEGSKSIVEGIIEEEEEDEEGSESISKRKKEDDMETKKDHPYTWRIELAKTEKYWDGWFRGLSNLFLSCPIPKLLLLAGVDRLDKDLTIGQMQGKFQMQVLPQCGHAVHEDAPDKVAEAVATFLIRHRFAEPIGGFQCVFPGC
Fam108B counter – counter-screen for RBBP9 inhibitors: inhibitors of mouse Fam108B | 0.33% of 300,000 active | inhibition, % at 9.51 µM | AID 1947 | recombinant Fam108B, FP-Rh probe fluorescence polarization;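 active means inhibition above the screen mean inhibition plus 3 SD, computed separately per campaign, cut at about 18% in these data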;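 further: inhibitors lower polarization as less probe binds the enzyme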
pPAFAH FP conf – pPAFAH (human) inhibition, confirmed | inhibition, % at 3.39 µM | shares compounds with pPAFAH inh | AID 463230 | recombinant pPAFAH, FP-Rh probe fluorescence polarization | 72% of 2,300 active;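 active means mean inhibition of the triplicate above the hit cutoff set for the earlier primary screen, cut at about 25% in these data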;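 further: 0% = enzyme with DMSO and 100% = wells lacking pPAFAH enzyme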
The depositor's hits bear a star.

For CC1CCC/C(=C\Nc2ccc(O)cc2)C1=O (stereo unspecified) the results were pPAFAH inh 34.5*, PAFAH1B2 inh -0.3, PAFAH2 FP inh -2.1, PAFAH1B3 FP inh 1.5, PME-1 primary 4.2, Fam108B counter -0.5 and pPAFAH FP conf 2.8.
For COc1ccc(Br)cc1CNc1ccc(O)cc1 the results were pPAFAH inh 37.0*, PAFAH1B2 inh 5.9, PAFAH2 FP inh 0.4, PAFAH1B3 FP inh 13.2, PME-1 primary 29.4*, Fam108B counter 4.3 and pPAFAH FP conf 10.1.
For C/C(CCC12CC3CC(CC(C3)C1)C2)=N\NC(N)=S the results were pPAFAH inh -1.8, PAFAH1B2 inh 23.7, PAFAH2 FP inh 4.1, PAFAH1B3 FP inh 9.4, PME-1 primary 1.9 and Fam108B counter -1.0.
Screening Cc1cnc(C(=O)Nc2ccccc2C(=O)N2CCOCC2)cn1 returned pPAFAH inh 37.4*, PAFAH1B2 inh 6.9, PAFAH2 FP inh -2.9, PAFAH1B3 FP inh 9.2, PME-1 primary 0.2, Fam108B counter 1.2 and pPAFAH FP conf 3.5.
Screening N=C1/C(=C/c2cccn2-c2ccc([N+](=O)[O-])cc2)C(=O)N=C2SC=CN12 returned pPAFAH inh 20.5, PAFAH1B2 inh -4.6, PAFAH2 FP inh -2.3, PAFAH1B3 FP inh -3.4, PME-1 primary -11.7 and Fam108B counter -6.5.
Screening Cc1cc2cc(CNS(=O)(=O)c3ccccc3)ccc2n1C returned pPAFAH inh 47.2*, PAFAH1B2 inh 13.1, PAFAH2 FP inh 17.5, PAFAH1B3 FP inh 6.1, PME-1 primary 2.5, Fam108B counter 5.5 and pPAFAH FP conf 35.1*.
O=C(Nc1ccncc1)c1ccc(Cl)c(S(=O)(=O)N2CCCC2)c1 was read as pPAFAH inh 0.4, PAFAH1B2 inh 0.1, PAFAH2 FP inh -4.0, PAFAH1B3 FP inh 1.9, PME-1 primary 3.2 and Fam108B counter 1.7.
CC(C)Cn1c(CCNC(=O)c2ccco2)nc2ccccc21 was read as pPAFAH inh -7.9, PAFAH1B2 inh 4.0, PAFAH2 FP inh -1.3, PAFAH1B3 FP inh 8.1, PME-1 primary -6.5 and Fam108B counter 1.3.
CC(C)(C)CC(=O)Nc1ccc(S(=O)(=O)NC2=NCCCCC2)cc1 was read as pPAFAH inh 2.7, PAFAH1B2 inh 3.3, PAFAH2 FP inh -0.9 and PAFAH1B3 FP inh 10.1.
CCCCCC(=O)Cc1cc(O)cc2c1C(=O)Oc1cc(O)c(C(=O)O)c(CCCCC)c1O2 was read as pPAFAH inh 43.1*, PME-1 primary 15.6, Fam108B counter -2.3 and pPAFAH FP conf 59.3*.
CC1CCCC(C)N1C(=O)Cn1nnc(-c2ccccc2)n1 (stereo unspecified) was read as pPAFAH inh 6.0, PAFAH1B2 inh 4.7, PAFAH2 FP inh -3.4, PAFAH1B3 FP inh 4.1, PME-1 primary 0.1 and Fam108B counter -2.3.
Screening CC(C)(C)c1cc(CCC(=O)Nc2ccncc2)cc(C(C)(C)C)c1O returned pPAFAH inh 0.4, PAFAH1B2 inh 2.3, PAFAH2 FP inh -0.8, PAFAH1B3 FP inh 6.0, PME-1 primary 1.7 and Fam108B counter 1.8.
For Cc1c(NC(=O)COC(=O)C23CC4CC(CC(O)(C4)C2)C3)c(=O)n(-c2ccccc2)n1C the results were pPAFAH inh 2.0, PAFAH1B2 inh -0.4, PAFAH2 FP inh 6.8, PAFAH1B3 FP inh -0.1, PME-1 primary 1.9 and Fam108B counter 0.7.
For CCOc1ccc(N2C(=O)Nc3ccc(Br)cc3C2(O)C(=O)NCCN(C)C)cc1 (stereo unspecified) the results were pPAFAH inh 4.8, PAFAH1B2 inh 5.4, PAFAH2 FP inh -0.7, PAFAH1B3 FP inh 15.9, PME-1 primary 0.6 and Fam108B counter -3.6.
Screening N#CCC(=O)Nc1ncn(Cc2ccccc2Cl)n1 returned pPAFAH inh 34.6*, PAFAH1B2 inh 1.9, PAFAH2 FP inh 2.1, PAFAH1B3 FP inh 0.6, PME-1 primary 4.5, Fam108B counter 2.8 and pPAFAH FP conf 2.8.
`O=C(O)c1cc(Cl)ccc1-c1ccc(/C=C/c2cc(C(F)(F)F)[nH]c(=O)n2)o1` gave pPAFAH inh 42.8*, PAFAH1B2 inh 0.8, PAFAH2 FP inh 8.3, PAFAH1B3 FP inh -4.0, PME-1 primary 0.4, Fam108B counter 6.0 and pPAFAH FP conf 8.5.
For CCN(CC)c1ccc(N2C(=O)CSC2=S)cc1 the results were pPAFAH inh 47.7*, PAFAH1B2 inh -5.1, PAFAH2 FP inh -15.3, PAFAH1B3 FP inh -14.6, PME-1 primary -17.3, Fam108B counter -16.7 and pPAFAH FP conf 2.6.
For CCOC(=O)c1cc(-c2ccc(/C=C3/C(=O)NC(=O)C(C#N)=C3C)o2)ccc1Cl the results were pPAFAH inh 45.7*, PAFAH1B2 inh 8.1, PAFAH2 FP inh 22.1, PAFAH1B3 FP inh 16.8, PME-1 primary 0.7, Fam108B counter 5.1 and pPAFAH FP conf 47.5*.
Screening CCCCn1c(N)c(N(CCOC)C(=O)c2ccc(-c3cccc(C(F)(F)F)c3)o2)c(=O)[nH]c1=O returned pPAFAH inh 39.1*, PAFAH1B2 inh 1.9, PAFAH2 FP inh -9.6, PAFAH1B3 FP inh 0.9, PME-1 primary -2.5, Fam108B counter 0.0 and pPAFAH FP conf 17.0.
O=c1cc(-c2ccc(O)c(O)c2)oc2c1ccc1ccccc12 was read as pPAFAH inh 77.9*, PAFAH1B2 inh 14.2, PAFAH2 FP inh 48.0*, PAFAH1B3 FP inh 33.6*, PME-1 primary 21.2 and pPAFAH FP conf 81.7*.
`O=C1CC[C@@H](CN(Cc2ccccn2)Cc2nc(Cc3cccc(C(F)(F)F)c3)no2)N1` gave pPAFAH inh 5.7, PAFAH1B2 inh 3.0, PAFAH2 FP inh 0.4, PAFAH1B3 FP inh 1.2, PME-1 primary 3.0 and Fam108B counter -2.0.
For Cc1nn(-c2ccccc2C(=O)O)c(=O)c2ccccc12 the results were pPAFAH inh 5.5, PAFAH1B2 inh 2.1, PAFAH2 FP inh -10.1, PAFAH1B3 FP inh 3.2, PME-1 primary -7.3 and Fam108B counter -2.5.
Screening CSc1ccccc1OCc1cc(C(=O)N(C)Cc2cnccn2)no1 returned pPAFAH inh 2.2, PAFAH1B2 inh 4.7, PAFAH2 FP inh 5.7, PAFAH1B3 FP inh 11.7, PME-1 primary 2.7 and Fam108B counter -0.2.
O=C(COC(=O)c1ccc2c(c1Cl)C(=O)c1ccccc1C2=O)NC1CCCCC1 was read as pPAFAH inh 52.8*, PAFAH1B2 inh -4.5, PAFAH2 FP inh 44.4*, PAFAH1B3 FP inh 3.0, PME-1 primary 2.6, Fam108B counter 1.1 and pPAFAH FP conf 49.9*.
For O=C(/C=C/c1ccccc1)c1cc(Br)ccc(=O)c1O the results were pPAFAH inh 36.0*, PAFAH1B2 inh 2.9, PAFAH2 FP inh 36.7*, PAFAH1B3 FP inh 11.5, PME-1 primary 10.1, Fam108B counter 2.1 and pPAFAH FP conf 23.4.
For CCOc1ccc(S(=O)(=O)NCCC(=O)N2CC=C(c3ccccc3)CC2)cc1 the results were pPAFAH inh 2.8, PAFAH1B2 inh 8.6, PAFAH2 FP inh 0.0, PAFAH1B3 FP inh 7.6 and PME-1 primary 4.4.

Screening data deposited in PubChem BioAssay by The Scripps Research Institute Molecular Screening Center.
